Drawing on PubChem BioAssay (NCI), this text covers growth inhibition for nine compounds.

Compounds without any hit were thinned out: in the full panel of roughly 79,000, 15% have a hit. A number with no mark means an inactive call. Active and inactive are the calls of the source. Rule as the data show it: active = growth inhibition above about 70%; inactive = the rest.

Assay [1] can be described thus: NCI Yeast Anticancer Drug Screen. Data for the rad50 strain (AID 155).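 Also: 0% = growth of vehicle-only cultures of the same strain.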 Conditions: S. cerevisiae rad50 strain growth inhibition, active compounds read high. A digest of the protocol:
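DNA repair mutant yeast, compound exposure, growth read-out; inhibition is taken relative to vehicle.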

Assay [2] can be described thus: NCI Yeast Anticancer Drug Screen. Data for the mec2-1 strain (AID 157). Particulars: S. cerevisiae mec2-1 strain, active compounds read high. A digest of the protocol:
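Mutant yeast (mec2-1) grown with compound; growth inhibition relative to vehicle control reported.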

Assay [3] in a line: NCI Yeast Anticancer Drug Screen. Data for the sgs1 mgt1 strain (AID 161).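 Also: 0% = growth of cultures given vehicle only.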 Conditions: S. cerevisiae sgs1 mgt1 strain, active compounds read high. A digest of the protocol: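 Growth of a repair-deficient yeast mutant was monitored after compound treatment and expressed as inhibition relative to vehicle-treated cultures.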
The nature of assay [4]: NCI Yeast Anticancer Drug Screen. Data for the cln2 rad14 strain (AID 165).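 Also: 0% = growth equal to vehicle treated cultures.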 Particulars: S. cerevisiae cln2 rad14 strain, active compounds read high. A digest of the protocol: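 Readout is yeast growth inhibition versus vehicle-treated controls, using a strain with cln2 and rad14 alterations exposed to compound.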
Assay [5] is described as follows: NCI Yeast Anticancer Drug Screen. Data for the bub3 strain (AID 167). Conditions: S. cerevisiae bub3 mutant strain, active compounds read high. A digest of the protocol: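 In this screen, a yeast mutant lacking normal mitotic checkpoint function is challenged with compound. Relative growth versus vehicle gives the inhibition value.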
Assay [6] in a line: NCI Yeast Anticancer Drug Screen. Data for the mlh1 rad18 strain (AID 175). Particulars: S. cerevisiae mlh1 rad18 strain growth inhibition, active compounds read high. A digest of the protocol: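 Genetically defined yeast (DNA repair-deficient) exposed to compounds; growth inhibition determined relative to vehicle.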
Setting [7] is: at 5.0 µM (retest, dose inferred, filed as 0.5).
The mark [8] stands for this setting: at 50.0 µM (retest, dose inferred, filed as 5.0).

Take `CC(=O)N(c1ccccc1)c1nc2ccccc2s1`: the growth inhibition in assay [1] (setting [7]) was -8%; in assay [1] (setting [8]) it was 1%; in assay [1] (at 50.0 µM) it was -41.2%; in assay [2] (setting [7]) it was -4%; in assay [2] (setting [8]), -4%; in assay [2] (at 50.0 µM), -22.9%. Moreover, the growth inhibition in assay [3] (setting [7]) is -6%; in assay [3] (setting [8]), -4%; in assay [3] (at 50.0 µM), -22.6%; in assay [4] (setting [7]), -2%; in assay [4] (setting [8]), -6%; in assay [4] (at 50.0 µM), -42.6%. Also, the growth inhibition in assay [5] (setting [7]) is 30%; in assay [5] (setting [8]), 59%; in assay [5] (at 50.0 µM), 75.7% (active); in assay [6] (setting [7]), -25%; in assay [6] (setting [8]), -51%; in assay [6] (at 50.0 µM), -30.3%.
Turning to `C[C@]12CC[C@H](O)C[C@@H]1CC[C@@H]1[C@@H]2C(=O)C[C@]2(C)C3=CC(=O)O[C@H]3C[C@@H]12`, the growth inhibition in assay [1] (setting [7]) was 40%; in assay [1] (setting [8]), 97% (active); in assay [1] (at 50.0 µM) it was 98.2% (active); in assay [2] (setting [7]), 27%; in assay [2] (setting [8]), 98% (active); in assay [2] (at 50.0 µM), 91% (active). Besides, the growth inhibition was 32% in assay [3] (setting [7]); 98% (active) in assay [3] (setting [8]); 94% (active) in assay [3] (at 50.0 µM); -3% in assay [4] (setting [7]); 94% (active) in assay [4] (setting [8]); 57.6% in assay [4] (at 50.0 µM). For the same compound, the growth inhibition in assay [5] (setting [7]) is 11%; in assay [5] (setting [8]), 97% (active); in assay [5] (at 50.0 µM), 92.6% (active); in assay [6] (setting [7]), 34%; in assay [6] (setting [8]), 98% (active); in assay [6] (at 50.0 µM), 96.8% (active).
Regarding `Cn1cc(NC(=O)c2cc(NC(=O)CCCCCCCCCCC(=O)Nc3cc(C(=O)Nc4cc(C(=O)NCCC(=N)N)n(C)c4)n(C)c3)cn2C)cc1C(=O)NCCC(=N)N`, the growth inhibition is 92% (active) in assay [1] (setting [7]); 98% (active) in assay [1] (setting [8]); 89.5% (active) in assay [1] (at 50.0 µM); 95% (active) in assay [2] (setting [7]); 98% (active) in assay [2] (setting [8]); 92% (active) in assay [2] (at 50.0 µM). For the same compound, the growth inhibition in assay [3] (setting [7]) was 95% (active); in assay [3] (setting [8]), 99% (active); in assay [3] (at 50.0 µM), 92% (active); in assay [4] (setting [7]) it was 72% (active); in assay [4] (setting [8]) it was 97% (active); in assay [4] (at 50.0 µM), 91.4% (active). Besides, the growth inhibition is 96% (active) in assay [5] (setting [7]); 98% (active) in assay [5] (setting [8]); 91% (active) in assay [5] (at 50.0 µM); 92% (active) in assay [6] (setting [7]); 97% (active) in assay [6] (setting [8]); 90.2% (active) in assay [6] (at 50.0 µM).
Consider `COC(=O)/C=C1/Nc2ccc(Cl)cc2C(=O)NC1=O`, for which the growth inhibition in assay [1] (setting [7]) was 44%; in assay [1] (setting [8]) it was 56%; in assay [1] (at 50.0 µM), 39.3%; in assay [2] (setting [7]) it was 36%; in assay [2] (setting [8]) it was 45%; in assay [2] (at 50.0 µM) it was 27.2%. For the same compound, the growth inhibition is 36% in assay [3] (setting [7]); 54% in assay [3] (setting [8]); 58.9% in assay [3] (at 50.0 µM); 23% in assay [4] (setting [7]); 42% in assay [4] (setting [8]); 28.9% in assay [4] (at 50.0 µM). In addition, the growth inhibition was 41% in assay [5] (setting [7]); 80% (active) in assay [5] (setting [8]); 30.8% in assay [5] (at 50.0 µM); 40% in assay [6] (setting [7]); 52% in assay [6] (setting [8]); 33.5% in assay [6] (at 50.0 µM).
Regarding `COc1cc2c(ccc3cc4cccc[n+]4cc32)c(Br)c1OC`, the growth inhibition was 0% in assay [1] (setting [7]); 44% in assay [1] (setting [8]); 76.8% (active) in assay [1] (at 50.0 µM); -6% in assay [2] (setting [7]); 73% (active) in assay [2] (setting [8]); 42.5% in assay [2] (at 50.0 µM). The growth inhibition in assay [3] (setting [7]) was -7%; in assay [3] (setting [8]), 39%; in assay [3] (at 50.0 µM), 73.2% (active); in assay [4] (setting [7]), -8%; in assay [4] (setting [8]) it was 13%; in assay [4] (at 50.0 µM), 20.4%. Further, the growth inhibition in assay [5] (setting [7]) is -5%; in assay [5] (setting [8]), 46%; in assay [5] (at 50.0 µM) it was 10.4%; in assay [6] (setting [7]), 4%; in assay [6] (setting [8]), 75% (active); in assay [6] (at 50.0 µM), 67.8%.
As for `O=C(O)CCSCc1cc(C(=O)Nc2ccc(/C=C/c3ccc(NC(=O)c4cc(CSCCC(=O)O)c5cccnc5c4O)cc3S(=O)(=O)O)c(S(=O)(=O)O)c2)c(O)c2ncccc12`, the growth inhibition is 48% in assay [1] (setting [7]); 53% in assay [1] (setting [8]); 74% (active) in assay [1] (at 50.0 µM); 37% in assay [2] (setting [7]); 89% (active) in assay [2] (setting [8]); 61.6% in assay [2] (at 50.0 µM). The growth inhibition in assay [3] (setting [7]) was 58%; in assay [3] (setting [8]), 53%; in assay [3] (at 50.0 µM), 79.1% (active); in assay [4] (setting [7]) it was 22%; in assay [4] (setting [8]) it was 74% (active); in assay [4] (at 50.0 µM), 45.5%. The growth inhibition is 59% in assay [5] (setting [7]); 96% (active) in assay [5] (setting [8]); 78.4% (active) in assay [5] (at 50.0 µM); 52% in assay [6] (setting [7]); 92% (active) in assay [6] (setting [8]); 79.5% (active) in assay [6] (at 50.0 µM).
Regarding `CN(C)CCC1(C2=CCCC2)CC/C(=C\c2ccccc2Cl)C1=O` (configuration not stated), the growth inhibition in assay [1] (setting [7]) was -1%; in assay [1] (setting [8]), 60%; in assay [1] (at 50.0 µM), 69.3%; in assay [2] (setting [7]), -18%; in assay [2] (setting [8]), 28%; in assay [2] (at 50.0 µM) it was 22.6%. In addition, the growth inhibition is 0% in assay [3] (setting [7]); 62% in assay [3] (setting [8]); 42.4% in assay [3] (at 50.0 µM); -10% in assay [4] (setting [7]); 51% in assay [4] (setting [8]); 73% (active) in assay [4] (at 50.0 µM). For the same compound, the growth inhibition was 19% in assay [5] (setting [7]); 76% (active) in assay [5] (setting [8]); 36.5% in assay [5] (at 50.0 µM); 4% in assay [6] (setting [7]); 92% (active) in assay [6] (setting [8]); 87.8% (active) in assay [6] (at 50.0 µM).
For the compound `Oc1ccccc1/C=N/NC(=S)NC12CC3CC(CC(C3)C1)C2`, the growth inhibition is 7% in assay [1] (setting [7]); 19% in assay [1] (setting [8]); 81.3% (active) in assay [1] (at 50.0 µM); 14% in assay [2] (setting [7]); 11% in assay [2] (setting [8]); 29.6% in assay [2] (at 50.0 µM). Besides, the growth inhibition in assay [3] (setting [7]) is 27%; in assay [3] (setting [8]), 19%; in assay [3] (at 50.0 µM), 64.4%; in assay [4] (setting [7]), -38%; in assay [4] (setting [8]) it was 20%; in assay [4] (at 50.0 µM), 31.1%. Besides, the growth inhibition in assay [5] (setting [7]) is 21%; in assay [5] (setting [8]) it was 21%; in assay [5] (at 50.0 µM), 42.8%; in assay [6] (setting [7]) it was 10%; in assay [6] (setting [8]), 41%; in assay [6] (at 50.0 µM), 85.9% (active).
Take `CCC(CC)(C(=O)Nc1ccc2c(c1)c(=O)c1ccccc1n2C)C(=O)Nc1ccc2c(c1)c(=O)c1ccccc1n2C`: the growth inhibition in assay [1] (setting [7]) was 7%; in assay [1] (setting [8]), 97% (active); in assay [1] (at 50.0 µM) it was 97% (active); in assay [2] (setting [7]) it was -3%; in assay [2] (setting [8]) it was 86% (active); in assay [2] (at 50.0 µM) it was 77.7% (active). Moreover, the growth inhibition in assay [3] (setting [7]) was -25%; in assay [3] (setting [8]) it was 71% (active); in assay [3] (at 50.0 µM), 70.8% (active); in assay [4] (setting [7]), -4%; in assay [4] (setting [8]), 75% (active); in assay [4] (at 50.0 µM), 73% (active). The growth inhibition in assay [5] (setting [7]) is -10%; in assay [5] (setting [8]), 78% (active); in assay [5] (at 50.0 µM) it was 61.2%; in assay [6] (setting [7]) it was -6%; in assay [6] (setting [8]) it was 92% (active); in assay [6] (at 50.0 µM) it was 95.7% (active).
